About 83,000 compounds went through this panel and 20% of them were active in at least one assay; those are over-represented in the sample as a whole.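 The test compound was applied at a single concentration to cells in 96-well plates for 48 hours, and percent growth was recorded.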 The source made the active and inactive calls. The calls were made as follows: active = growth percent below 10; inactive = the rest.
What was measured:
Assay in all cases: NCI-60 one-dose screen, 48 h (100 = growth as untreated, 0 = no growth, -100 = all killed)
Details in all cases: 10 µM unless noted
HCT-15 colon = system: HCT-15 colon
HT29 colon = system: HT29 colon
SNB-75 CNS = system: SNB-75 CNS
SNB-19 CNS = system: SNB-19 CNS
U251 CNS = system: U251 CNS
PC-3 prostate = system: PC-3 prostate
SK-MEL-5 melanoma = system: SK-MEL-5 melanoma
UACC-62 melanoma = system: UACC-62 melanoma
LOX IMVI melanoma = system: LOX IMVI melanoma
SK-MEL-28 melanoma = system: SK-MEL-28 melanoma
SK-MEL-2 melanoma = system: SK-MEL-2 melanoma
EKVX NSCLC = system: EKVX NSCLC
SN12C renal = system: SN12C renal
UO-31 renal = system: UO-31 renal
TK-10 renal = system: TK-10 renal
ACHN renal = system: ACHN renal
CAKI-1 renal = system: CAKI-1 renal
A498 renal = system: A498 renal
MOLT-4 leukemia = system: MOLT-4 leukemia
CCRF-CEM leukemia = system: CCRF-CEM leukemia

Measured: growth

Cc1ccc(Nc2cc(Cl)c([N+](=O)[O-])cc2[N+](=O)[O-])cc1
inactive: HCT-15 colon 16.8% | SNB-75 CNS 96% | SNB-19 CNS 85.8% | U251 CNS 25.8% | PC-3 prostate 55.3% | SK-MEL-5 melanoma 53.6% | UACC-62 melanoma 48.7% | SK-MEL-28 melanoma 71.5% | SK-MEL-2 melanoma 28.3% | EKVX NSCLC 102% | SN12C renal 24.6% | UO-31 renal 77.7% | TK-10 renal 15.5% | ACHN renal 26% | CAKI-1 renal 32.8% | A498 renal 92.3% | MOLT-4 leukemia 10.3%
active: HT29 colon 3.12% | LOX IMVI melanoma 9.04%

COc1ccc(CC2c3cc(OC)c(OC)cc3CC[N+]2(C)CCC(=O)OCCCCCOC(=O)CC[N+]2(C)CCc3cc(OC)c(OC)cc3C2Cc2ccc(OC)c(OC)c2)cc1OC (stereo unspecified)
inactive: HCT-15 colon 102% | HT29 colon 96% | SNB-75 CNS 63.4% | SNB-19 CNS 104% | U251 CNS 93.4% | PC-3 prostate 90.3% | SK-MEL-5 melanoma 87.4% | UACC-62 melanoma 93.3% | LOX IMVI melanoma 81% | SK-MEL-28 melanoma 99.8% | SK-MEL-2 melanoma 98.7% | EKVX NSCLC 101% | SN12C renal 81.2% | UO-31 renal 66.2% | TK-10 renal 124% | ACHN renal 97.1% | CAKI-1 renal 87.4% | A498 renal 66% | CCRF-CEM leukemia 94.1% | MOLT-4 leukemia 80.4%

NC(N)=N/N=C/c1ccc(Cl)cc1
inactive: HCT-15 colon 70.5% | HT29 colon 35.9% | SNB-75 CNS 81.1% | SNB-19 CNS 91.2% | U251 CNS 88.8% | PC-3 prostate 84.8% | SK-MEL-5 melanoma 74.5% | UACC-62 melanoma 78.8% | LOX IMVI melanoma 86.3% | SK-MEL-28 melanoma 93.5% | SK-MEL-2 melanoma 95.9% | EKVX NSCLC 64.2% | SN12C renal 94.9% | UO-31 renal 73.3% | TK-10 renal 84.9% | ACHN renal 91.8% | CAKI-1 renal 34% | A498 renal 68.2% | CCRF-CEM leukemia 71% | MOLT-4 leukemia 53.9%

Cc1ccc(C(CN(C)C)C(=O)c2ccccc2)cc1 (stereo unspecified)
active: HCT-15 colon -12.1% | HT29 colon -34.3% | UACC-62 melanoma 6.99% | LOX IMVI melanoma -6.07% | ACHN renal -2.93% | CCRF-CEM leukemia -9.16% | MOLT-4 leukemia -9.61%
inactive: SNB-75 CNS 54.1% | SNB-19 CNS 85.7% | U251 CNS 41.7% | PC-3 prostate 32.9% | SK-MEL-5 melanoma 64.1% | SK-MEL-28 melanoma 50.7% | SK-MEL-2 melanoma 49.7% | EKVX NSCLC 68.7% | SN12C renal 36.4% | UO-31 renal 53.5% | TK-10 renal 44.8% | CAKI-1 renal 52.4% | A498 renal 60.6%

COc1nccc2c(Sc3ccccc3)nc(N)nc12
inactive: HCT-15 colon 100% | HT29 colon 108% | SNB-75 CNS 84.5% | SNB-19 CNS 117% | U251 CNS 110% | PC-3 prostate 84.7% | SK-MEL-5 melanoma 99.2% | UACC-62 melanoma 102% | LOX IMVI melanoma 107% | SK-MEL-28 melanoma 106% | SK-MEL-2 melanoma 101% | EKVX NSCLC 117% | SN12C renal 105% | UO-31 renal 75.3% | TK-10 renal 103% | ACHN renal 108% | CAKI-1 renal 106% | A498 renal 76.2% | CCRF-CEM leukemia 97.7% | MOLT-4 leukemia 94.5%

C#C[C@]1(O)CC[C@H]2[C@@H]3CC=C4c5sc(-c6cccc(Br)c6)nc5CC[C@]4(C)[C@H]3CC[C@@]21C
inactive: HCT-15 colon 61.7% | HT29 colon 83.1% | SNB-75 CNS 59% | SNB-19 CNS 84.6% | U251 CNS 70.9% | PC-3 prostate 57.2% | SK-MEL-5 melanoma 99.9% | UACC-62 melanoma 89.9% | LOX IMVI melanoma 71.6% | SK-MEL-28 melanoma 54.7% | SK-MEL-2 melanoma 98.2% | EKVX NSCLC 80.1% | SN12C renal 96.3% | UO-31 renal 62.6% | TK-10 renal 97.7% | ACHN renal 83.3% | CAKI-1 renal 35% | A498 renal 71.7% | CCRF-CEM leukemia 61.4% | MOLT-4 leukemia 58%

COc1cccc(/C=N\Nc2ccc([N+](=O)[O-])cn2)c1O
inactive: HCT-15 colon 29.7% | HT29 colon 99.1% | SNB-75 CNS 83.1% | SNB-19 CNS 50.9% | U251 CNS 21.7% | PC-3 prostate 97.5% | SK-MEL-5 melanoma 49.8% | UACC-62 melanoma 54.7% | LOX IMVI melanoma 36.9% | SK-MEL-28 melanoma 83.5% | SK-MEL-2 melanoma 77.1% | EKVX NSCLC 83.9% | SN12C renal 55% | UO-31 renal 26.9% | TK-10 renal 73.5% | ACHN renal 28.5% | CAKI-1 renal 27.8% | A498 renal 39.8% | CCRF-CEM leukemia 79.3% | MOLT-4 leukemia 58%

Clc1ccc(-c2cnc3c(-c4ccnc(N5CCNCC5)c4)cnn3c2)cc1
active: HCT-15 colon -22.9% | HT29 colon -7.81% | SNB-75 CNS -68.6% | SNB-19 CNS 3.09% | U251 CNS -58.1% | UACC-62 melanoma -66.8% | LOX IMVI melanoma -80.9% | SK-MEL-28 melanoma -82.8% | SK-MEL-2 melanoma -57.4% | UO-31 renal -42.6% | TK-10 renal 1.85% | ACHN renal -0.355% | CAKI-1 renal -19.2% | CCRF-CEM leukemia 0.88% | MOLT-4 leukemia -5.54%
inactive: PC-3 prostate 15.2% | SK-MEL-5 melanoma 73.8% | EKVX NSCLC 80.8% | SN12C renal 10.9% | A498 renal 92.2%

O=C(c1ccccc1)C(CCc1ccccn1)CCc1ccccn1
inactive: HCT-15 colon 96.6% | HT29 colon 96.7% | SNB-75 CNS 106% | SNB-19 CNS 94.1% | U251 CNS 101% | PC-3 prostate 86.8% | SK-MEL-5 melanoma 100% | UACC-62 melanoma 86.1% | LOX IMVI melanoma 95.8% | SK-MEL-28 melanoma 106% | SK-MEL-2 melanoma 96.1% | EKVX NSCLC 107% | SN12C renal 95.7% | UO-31 renal 75.1% | TK-10 renal 97.3% | ACHN renal 106% | CAKI-1 renal 106% | A498 renal 100% | CCRF-CEM leukemia 95.3% | MOLT-4 leukemia 99%

CCCCCCCCCCCCCCCC1=NCCN1
inactive: SNB-75 CNS 82.7% | SNB-19 CNS 24.8% | U251 CNS 16.1% | PC-3 prostate 47.6% | SK-MEL-5 melanoma 80.6% | UACC-62 melanoma 76.1% | SK-MEL-28 melanoma 80.7% | SK-MEL-2 melanoma 96% | EKVX NSCLC 85.2% | UO-31 renal 64.5% | TK-10 renal 102% | ACHN renal 71.2% | CAKI-1 renal 81.3% | A498 renal 65.5%
active: HCT-15 colon 0.909% | HT29 colon 4.17% | LOX IMVI melanoma 1.64% | SN12C renal -51.6% | MOLT-4 leukemia -27.3%

O=C(CC(=O)C(F)(F)C(F)(F)C(F)(F)F)c1cc2ccccc2o1
inactive: HCT-15 colon 108% | HT29 colon 103% | SNB-75 CNS 92.2% | SNB-19 CNS 107% | U251 CNS 97.5% | PC-3 prostate 91.1% | SK-MEL-5 melanoma 106% | UACC-62 melanoma 104% | LOX IMVI melanoma 92.4% | SK-MEL-28 melanoma 105% | SK-MEL-2 melanoma 106% | EKVX NSCLC 100% | SN12C renal 103% | UO-31 renal 87.5% | TK-10 renal 108% | ACHN renal 110% | CAKI-1 renal 94.8% | A498 renal 125% | CCRF-CEM leukemia 102% | MOLT-4 leukemia 102%

OC(CCCCCCCCC(O)CN1CCc2ccccc2C1)CN1CCc2ccccc2C1 (stereo unspecified)
inactive: HCT-15 colon 95.1% | HT29 colon 114% | SNB-75 CNS 95.4% | SNB-19 CNS 105% | U251 CNS 101% | PC-3 prostate 98.9% | SK-MEL-5 melanoma 95.2% | UACC-62 melanoma 101% | LOX IMVI melanoma 96.4% | SK-MEL-28 melanoma 108% | SK-MEL-2 melanoma 111% | EKVX NSCLC 89.5% | SN12C renal 105% | UO-31 renal 86.1% | TK-10 renal 103% | ACHN renal 110% | CAKI-1 renal 92.6% | A498 renal 107% | MOLT-4 leukemia 110%

COc1cc(CN(c2ccc(C)cc2)C2OC(=O)c3ccccc32)cc(OC)c1OC (stereo unspecified)
active: HCT-15 colon 6.19% | SNB-75 CNS 6.43%
inactive: HT29 colon 18.9% | SNB-19 CNS 38.6% | U251 CNS 32.3% | PC-3 prostate 51.8% | SK-MEL-5 melanoma 19.9% | UACC-62 melanoma 45.9% | LOX IMVI melanoma 42.7% | SK-MEL-28 melanoma 51.8% | SK-MEL-2 melanoma 55% | EKVX NSCLC 71.8% | SN12C renal 50.1% | UO-31 renal 59.7% | TK-10 renal 93.3% | ACHN renal 56.3% | CAKI-1 renal 49.3% | A498 renal 51.7% | CCRF-CEM leukemia 11.5% | MOLT-4 leukemia 17.9%

CN(C)c1nc(-c2cccs2)n2nc(-c3ccco3)cc2n1
inactive: HCT-15 colon 79.4% | HT29 colon 93.4% | SNB-75 CNS 86.5% | SNB-19 CNS 102% | U251 CNS 93.6% | PC-3 prostate 91.2% | SK-MEL-5 melanoma 94.1% | UACC-62 melanoma 89.7% | LOX IMVI melanoma 77.6% | SK-MEL-28 melanoma 117% | SK-MEL-2 melanoma 92.9% | EKVX NSCLC 80.1% | SN12C renal 92% | UO-31 renal 57.9% | TK-10 renal 103% | ACHN renal 96.9% | CAKI-1 renal 85.5% | A498 renal 74.1% | CCRF-CEM leukemia 93.9% | MOLT-4 leukemia 97%

COc1cc(CN2CCC(N3CCCC3=O)c3ccccc32)cc(OC)c1OC (stereo unspecified)
inactive: HCT-15 colon 108% | HT29 colon 80.5% | SNB-75 CNS 84.1% | SNB-19 CNS 83.6% | U251 CNS 85.5% | PC-3 prostate 66% | SK-MEL-5 melanoma 40.5% | UACC-62 melanoma 64.4% | LOX IMVI melanoma 76.3% | SK-MEL-28 melanoma 98.2% | SK-MEL-2 melanoma 89.8% | EKVX NSCLC 66.1% | SN12C renal 79.7% | UO-31 renal 56% | TK-10 renal 86.3% | ACHN renal 91.3% | CAKI-1 renal 70.7% | A498 renal 63.6% | MOLT-4 leukemia 72.4%

Source: PubChem BioAssay (NCI)
